Experimental findings from the supplement of paper PMC7695840 are described below.

Assay [1] concerns Staphylococcus aureus MW2 delta-mecA (mecA-). The experiment in a line: normalized GFP fluorescence (growth of mecA- strain) (fraction of control range); higher = more growth of mecA- strain. The following applies: compound concentration: 150 uM; cefoxitin: subinhibitory; fluorescent label: GFP. In outline:
(§1)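 Fluorescence from DsRed (540/590) and GFP (485/520) was recorded after 20 h of static growth at 37 °C and 90% humidity. The wells held a 1:1 mix of pre-induced S. aureus MW2 cells, gene-bearing with DsRed and gene-deleted with GFP, in LB with a daily-set subinhibitory antibiotic dose, dispensed at 5 µL/well onto 150 μM compound (1.5% DMSO) in 1536-well plates, single replicate. Each channel was scaled per plate between single-strain control medians, excluding plates with high untreated ratios and rows with DsRed/GFP >10.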

The test system of assay [2] is Staphylococcus aureus MW2 (mecA+). The experiment in a line: normalized DsRed fluorescence (growth of mecA+ strain) (fraction of control range); higher = more growth of mecA+ strain. The following applies: compound concentration: 150 uM; cefoxitin: subinhibitory; fluorescent label: DsRed. In outline:
as §1

As for `CC(C)COCC(CN(Cc1ccccc1)c1ccccc1)N1CCCC1` (stereo unspecified), the “normalized GFP fluorescence” value in assay [1] came out at 0.00856. The “normalized DsRed fluorescence” value in assay [2] amounted to 0.96.

Regarding `CC(C)C(=O)Nc1ccc([N+](=O)[O-])c(C(F)(F)F)c1`, the “normalized GFP fluorescence” value in assay [1] is 0.121. In addition, the “normalized DsRed fluorescence” value in assay [2] was determined as 1.4.

Take `CC1(C)O[C@@H]2C[C@H]3[C@@H]4C[C@H](F)C5=CC(=O)C=C[C@]5(C)[C@@]4(F)[C@@H](O)C[C@]3(C)[C@]2(C(=O)CO)O1`: the “normalized GFP fluorescence” value in assay [1] is 0.372. Also, in assay [2], the “normalized DsRed fluorescence” value came out at 0.706.

Turning to `CC(=O)N(CC(O)CO)c1c(I)c(C(=O)NCCO)c(I)c(C(=O)NCC(O)CO)c1I` (stereo unspecified), the “normalized GFP fluorescence” value in assay [1] came out at 0.914. Also, the “normalized DsRed fluorescence” value in assay [2] amounted to 0.86.

Consider `O=C1CN2Cc3c(ccc(Cl)c3Cl)N=C2N1`, for which the “normalized GFP fluorescence” value in assay [1] was determined as 0.237. Besides, the “normalized DsRed fluorescence” value in assay [2] turned out to be 0.896.

Regarding `CN1CCN(CC(=O)N2c3ccccc3C(=O)Nc3cccnc32)CC1`, the “normalized GFP fluorescence” value in assay [1] turned out to be 0.28. The “normalized DsRed fluorescence” value in assay [2] turned out to be 0.759.

As to `O=C(O)CCC(=O)Nc1ccc(S(=O)(=O)Nc2nccs2)cc1`, in assay [1], the “normalized GFP fluorescence” value stood at 0.332. Besides, the “normalized DsRed fluorescence” value in assay [2] was 1.01.

For the compound `C#C[C@]1(O)CC[C@H]2[C@@H]3CCC4=CC(=O)CC[C@@H]4[C@H]3CC[C@@]21CC`, the “normalized GFP fluorescence” value in assay [1] worked out at 0.305. For the same compound, in assay [2], the “normalized DsRed fluorescence” value was determined as 1.05.

For the compound `CCN(CC)CCNC(=O)c1cc(S(C)(=O)=O)ccc1OC`, in assay [1], the “normalized GFP fluorescence” value worked out at 0.437. In addition, the “normalized DsRed fluorescence” value in assay [2] was determined as 0.945.

On to `O[C@H]1[C@H](O)[C@@H](O)[C@H](O)[C@@H](O)[C@H]1O`, for which the “normalized GFP fluorescence” value in assay [1] came out at 0.236. Besides, the “normalized DsRed fluorescence” value in assay [2] turned out to be 0.698.

`Nc1cccc2c1CN(C1CCC(=O)NC1=O)C2=O` (stereo unspecified) [Lenalidomide]: the “normalized GFP fluorescence” value in assay [1] worked out at 0.34. For the same compound, in assay [2], the “normalized DsRed fluorescence” value is 0.974.

As to `CCN(CCCCOC(=O)c1ccc(OC)c(OC)c1)C(C)Cc1ccc(OC)cc1` (stereo unspecified), the “normalized GFP fluorescence” value in assay [1] was 0.41. Further, in assay [2], the “normalized DsRed fluorescence” value was 0.559.

Turning to `CCC(=O)O[C@]1(C(=O)CCl)[C@@H](C)C[C@H]2[C@@H]3CCC4=CC(=O)C=C[C@]4(C)[C@@]3(F)[C@@H](O)C[C@@]21C` [Clobetasol propionate], the “normalized GFP fluorescence” value in assay [1] was -0.000558. For the same compound, the “normalized DsRed fluorescence” value in assay [2] came to 1.15.
